Experimental data from PubChem BioAssay AID1445 (SRMLSC, 2008).
Screen size: about 220,000 compounds; about 910 (0.41%) were called active. This excerpt belongs to a sample that is enriched for actives. Results with a measured potency or affinity are listed apart. Unmarked numbers belong to inactive results.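 The calls were made as follows: active = primary inhibition above the hit cutoff, then over 50% inhibition at one or more dose response concentrations (cut at about 23% in these data, passing the limit was not always enough); inconclusive = conflicting primary data, or primary hits not chosen for dose response; inactive = low primary inhibition, or under 50% at every dose.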

Biological target: Aminopeptidase N (Plasmodium falciparum (isolate 3D7)) (UniProt O96935)
Test: P. falciparum M1AAP inhibitors, biochemical, fluorogenic H-Leu-NHMec substrate, 1536-well (AID 1445);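 also: plate controls were DMSO full reaction for no effect and no enzyme background for full effect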
Settings: recombinant M1AAP, H-Leu-NHMec fluorogenic kinetic assay; at 30 µM, stronger effect = higher value unless noted

Sequence of Aminopeptidase N (Plasmodium falciparum (isolate 3D7)) (O96935 whole entry, looked up): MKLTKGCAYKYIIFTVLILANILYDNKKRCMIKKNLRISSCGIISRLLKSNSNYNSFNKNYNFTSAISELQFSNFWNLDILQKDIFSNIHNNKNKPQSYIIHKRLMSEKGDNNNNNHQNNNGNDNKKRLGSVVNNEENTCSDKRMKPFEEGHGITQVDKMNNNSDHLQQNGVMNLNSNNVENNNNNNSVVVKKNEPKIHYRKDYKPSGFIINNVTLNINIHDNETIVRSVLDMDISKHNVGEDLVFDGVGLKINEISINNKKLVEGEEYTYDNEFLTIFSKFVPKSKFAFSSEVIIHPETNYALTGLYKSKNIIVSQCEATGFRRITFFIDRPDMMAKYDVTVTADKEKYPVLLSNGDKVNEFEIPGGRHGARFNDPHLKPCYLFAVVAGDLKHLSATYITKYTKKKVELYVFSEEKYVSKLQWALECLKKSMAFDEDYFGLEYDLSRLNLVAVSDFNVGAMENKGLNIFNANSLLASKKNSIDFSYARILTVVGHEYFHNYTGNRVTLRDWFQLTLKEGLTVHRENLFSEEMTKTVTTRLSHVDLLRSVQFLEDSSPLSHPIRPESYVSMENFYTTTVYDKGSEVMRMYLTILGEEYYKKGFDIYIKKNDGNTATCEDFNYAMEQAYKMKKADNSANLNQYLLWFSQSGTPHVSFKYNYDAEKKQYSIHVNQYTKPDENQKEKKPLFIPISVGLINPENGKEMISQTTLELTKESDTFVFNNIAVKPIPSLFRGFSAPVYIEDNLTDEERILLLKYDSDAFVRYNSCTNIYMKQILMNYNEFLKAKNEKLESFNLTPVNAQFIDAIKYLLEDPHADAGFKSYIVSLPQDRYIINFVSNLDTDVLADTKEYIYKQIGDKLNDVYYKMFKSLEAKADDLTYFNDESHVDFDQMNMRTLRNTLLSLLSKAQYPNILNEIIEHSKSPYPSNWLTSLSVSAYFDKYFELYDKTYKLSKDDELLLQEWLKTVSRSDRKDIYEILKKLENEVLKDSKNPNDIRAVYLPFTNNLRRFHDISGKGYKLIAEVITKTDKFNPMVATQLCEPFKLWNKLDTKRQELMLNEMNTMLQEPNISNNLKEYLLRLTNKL

Structure (SMILES)	inhibition
Cc1ccc(-c2cc3ncc(C#N)c(N)n3n2)cc1	6.77%
O=C(Cc1ccc(Br)cc1)N/N=C/c1ccc(-c2cccc(C(=O)O)c2)o1	14.3%
N/C(=N\OC(=O)CCCOc1ccccc1)c1ccncc1	2.2%
O=C(N/N=C\c1cccnc1)C1c2ccccc2Oc2ccccc21	3.5%
Cc1ccccc1OCCCC(=O)Nc1ccccc1C(F)(F)F	-2.79%
Cn1cnnc1Sc1ccc(C(=O)OCC(=O)Nc2cc(Cl)cc(Cl)c2)cc1[N+](=O)[O-]	3.75%
O=C(NCc1cccs1)c1nc2c(nnn2Cc2ccc(F)cc2)c(=O)[nH]1	2.78%
CCN(CC)S(=O)(=O)c1cccc(C(=O)Nc2cccnc2)c1	-0.19%
O=C(/C(=C/O)N=Nc1ccc(Cl)cc1)c1ccncc1	0.62%
COc1ccc(NC(=O)c2ccccc2F)cc1Cl	5.75%
COCCn1c(SCC(=O)NC(=O)NCc2ccccc2)nc2ccccc21	-0.93%
Cc1nc2cc(F)ccc2n1C1CCN(C(=O)c2c(F)cccc2F)CC1	5.28%
O=C(O)CCN1C(=O)/C(=C/c2ccc(-c3nc4ccccc4s3)o2)SC1=S	-3.38%
CN(C)c1ccc(NC(=O)c2sc(SCC(=O)Nc3ccc(Br)cc3)nc2N)cc1	4.44%
N=C(N)N=Nc1c(O)[nH]c2ccc(Br)cc12	10.3%
COc1cc(CCC(=O)OCC(=O)Nc2c(C)cccc2C(C)C)cc(OC)c1OC	-0.28%
O=C(Cc1cccs1)Nc1nnc(-c2ccc(F)cc2)s1	-2.11%
Cc1ccc(C2C=C(c3ccccc3)Nc3nc(N4C(=O)CCC4=O)nn32)cc1 (stereo not given)	4.75%
CS(=O)(=O)N(CC(=O)NCc1ccccc1Cl)C1CCCCC1	-3.91%
COc1cccc(NC(=O)COc2ccccc2C(N)=O)c1	-6.65%
COc1ccc2cc1Oc1ccc(cc1)C[C@H]1c3c(cc4c(c3Oc3cc5c(cc3OC)CCN(C)[C@@H]5C2)OCO4)CCN1C	2.7%
O=C(CCCCCN1C(=O)c2ccccc2C1=O)NCc1ccco1	19.7%
CCOC(=O)N1CCC(NC(=O)c2ccc3c(c2)sc2nc(-c4ccc(OC)cc4)cn23)CC1	6.96%
O=C(CSc1nc2c(sc3ccccc32)c(=O)n1CCCN1CCOCC1)NCC1CCCO1 (stereo not given)	1.22%

Structure (SMILES)	inhibition
Cc1cc(NS(=O)(=O)c2ccc(Nc3nc(-c4sc(N)nc4C)cs3)cc2)no1	17.9%
O=C(NN=C1CCN(Cc2ccccc2)CC1)c1ccccc1O	8.75%
Cc1cccn2c(=O)c3cc(C(=O)NCC4CCCO4)c(=N)n(CCN4CCOCC4)c3nc12 (stereo not given)	8.4%
COc1ccccc1-c1n[nH]c(=S)n1-c1ccccc1	2.6%
O=c1c(-c2nc3ccccc3s2)cccn1Cc1ccc(Cl)cc1	2.06%
Cc1ccc(C(=O)ON=C2CCN(c3ccc([N+](=O)[O-])cc3)CC2)cc1	14.4%
N#C/C(=C\c1ccc(Cl)cc1)c1nc2ccccc2o1	15.7%
O=C(Nc1ccc2c(c1)OCCO2)c1c(F)c(F)c(F)c(F)c1F	10.6%
Cc1ccc(S(=O)(=O)NC(=O)NCCCCNC(=O)NS(=O)(=O)c2ccc(C)cc2)cc1	0.51%
O=C(O)c1ccc(/C=N/NC(=O)c2cc(-c3ccc4c5c(cccc35)CC4)n[nH]2)cc1	13.5%
Cc1cc(Cl)ccc1OCCCC(=O)NN	2.87%
O=C(NNC(=O)C1CCN(S(=O)(=O)c2cccc(C(F)(F)F)c2)CC1)C1CC1	-0.46%
CCCn1c(SCC(=O)Nc2cccc(S(=O)(=O)N(C)C)c2)nc2ccccc2c1=O	6.03%
Cc1ccc(OCc2nc(-c3ccccn3)n[nH]2)cc1	-24.5%
O=C(Nc1nccs1)c1ccc(NC(=O)C2CC=CCC2C(=O)O)cc1 (stereo not given)	8.55%
Cc1ccc(CCNS(=O)(=O)c2cnc[nH]2)cc1	1.38%
Nc1nnc(CSc2ccc(Cl)cc2)s1	-0.69%
COc1cc(C2c3c(-c4cc(C)cc(C)c4O)n[nH]c3C(=O)N2CCCO)cc(OC)c1OC (stereo not given)	28.3% (active)
CCN(CC)CCOC(=O)c1cccc2c1-c1ccccc1C2O (stereo not given)	1.02%
CCCn1c2c(c(O)c(C(=O)Nc3ncccc3C)c1=O)CCCC2	5.08%
COc1cc(OC)c(-c2c3cc(O)c(=O)cc-3oc3cc(O)c(O)cc23)cc1OC	22.9%
O=C(N/N=C/c1cc([N+](=O)[O-])ccc1O)c1ccncc1	18.8%
CCC1=NN2C(=N)/C(=C/c3cc(C)n(Cc4ccccc4)c3C)C(=O)N=C2S1	1.28%
CCOC(=O)Cc1cc(=O)n2[nH]c(-c3ccc(Cl)cc3)cc2n1	7.9%

Structure (SMILES)	inhibition
Clc1ccc(-c2nn3cnnc3s2)c(Cl)c1	0.7%
CC(C)CCNC(=O)CN(Cc1ccc2c(c1)OCO2)C(=O)Cn1nnc(-c2cccs2)n1	24.4% (active)
CCN1C(=S)SC(=O)C1=C1C=C(C)OC(C)=C1	0.47%
CC1CCCC(C)N1NC(=O)c1cccc(S(=O)(=O)N2CCc3ccccc32)c1 (stereo not given)	1.3%
C=CCOC(=O)C(=O)/C=C/c1csc2ccccc12	1.93%
O=C(NN1C(=O)/C(=C/c2cccs2)SC1=S)c1ccccc1	7.49%
COc1ccccc1C(=O)N1CCN(Cc2cn[nH]c2-c2ccc(F)cc2F)CC1	3.76%
Fc1ccccc1-c1nc2nc3ccccc3nc2n1CC1CCCO1 (stereo not given)	14.5%
COC(=O)c1cc(C(=O)OC)cc(N2C(=O)CC(NNC(=O)c3ccccc3Br)C2=O)c1 (stereo not given)	17.2%
CC(C)c1ccc(S(=O)(=O)N2CCN(C(=O)c3ccco3)CC2)cc1	0.71%
COc1cccc(C2=NN(C(=O)CCCC(=O)O)C(c3cccs3)C2)c1 (stereo not given)	2.4%
COc1cc(/C=C2\SC(=S)N(C(C(=O)O)c3ccccc3)C2=O)cc(OC)c1OC (stereo not given)	18.4%
Nc1c(C(=O)O)ccc2c1C(=O)c1ccccc1C2=O	4.92%
CCCc1ccc(-c2ccc(F)c(N)c2)nc1	6.24%
Cc1ccc(C(=O)Nc2ccccc2-c2ccccc2)o1	5.46%
COc1ccc(NC(=O)c2ccccc2C)c(OC)c1	5.69%
Cc1c(C(c2ccccc2O)c2c(C)n(C)n(-c3ccccc3)c2=O)c(=O)n(-c2ccccc2)n1C	-0.33%
O=[N+]([O-])c1ccc(-c2ccc(/C=N/c3c(-c4ccco4)nc4ccccn34)o2)c(Cl)c1	8.98%
Cc1nn(-c2ccccc2)c(C)c1NC(=O)Cc1cccs1	4.27%
CN1C(=O)/C(=N\OC(=O)c2cccc3ccccc23)c2ccccc21	5.56%
Nc1ccc2nc(-c3ccccc3)[nH]c2c1	1.94%
N=c1sccn1CC(=O)Nc1ccc(S(=O)(=O)N2CCOCC2)cc1	-2.17%
O=C1Nc2ccccc2N(O)N1c1ccc(S(=O)(=O)Nc2ccccn2)cc1	5.82%
CCn1c(C)cc(/C=C2\SC(=O)N(CC(=O)Nc3ccc(C)c(C)c3)C2=O)c1C	2.14%

Structure (SMILES)	inhibition
NC(=O)CSc1nnc(-c2cccs2)n1Cc1ccco1	8.05%
Cc1ccc(NS(=O)(=O)Cc2ccccc2)nc1	5.38%
COc1ccc([N+](=O)[O-])cc1NC(=O)c1cc(C)c(C)o1	8.9%
FC(F)(F)c1cccc(OCCN2CCN(Cc3ccccc3)CC2)c1	-0.96%
COc1ccc(Cl)cc1NC(=O)CNc1ccccc1CN(C)C1CCCCC1	10.4%
Nc1ccc2nc(-c3ccccc3)sc2c1	33.2%
CSc1ccc(C2C(C#N)=C(N)Oc3c2ccc(=O)c2c(C)oc(C)c32)cc1 (stereo not given)	23.3% (active)
CS(=O)(=O)c1ccc2nc(NC(=O)c3ccc(N4C(=O)CCC4=O)cc3)sc2c1	5.15%
Cc1c(Cc2ccccc2)c(=O)oc2cc(OC(=O)c3ccccc3)ccc12	1.43%
CC(C)(C)NC(=O)Cn1nnc(-c2ccc(S(C)(=O)=O)cc2)n1	9.97%
Cc1nnc(NC(=O)c2sc3ccccc3c2Cl)s1	27.1% (active)
COc1cccc(/C=N/NC(=O)CN2CC(c3ccccc3)CC2=O)c1O (stereo not given)	5.93%
Cc1nn(-c2ccccc2)c(Cl)c1/C=C1\C(=O)N(C)C(=S)N1C	5.11%
CCS(=O)(=O)C(C)(CCl)C(=O)Nc1ccc(C(=O)OC)cc1 (stereo not given)	3.92%
O=C(O)CCC(=O)NNC(=O)c1cccc(Cl)c1	8.54%
CCCC(=O)c1cn(CC(=O)OC)c2ccccc12	1.35%
O=C(NCc1ccco1)c1ccc(Br)c(S(=O)(=O)N2CCCCC2)c1	3.95%
CC(=O)Nc1ccc(NC(=O)C2CCCN2C(=O)Nc2ccc(F)c([N+](=O)[O-])c2)cc1 (stereo not given)	2.21%
COCCNc1cc(C)c(C#N)c2nc3ccccc3n12	-4.32%
Oc1ccc(N=Nc2n[nH]c(-c3ccc(Br)cc3)n2)cc1	14.1%
Cc1ccc(/C=[N+](/C)[O-])cc1	5.58%
O=C(CCC(=O)Nc1ccccc1)N/N=C/C=C/c1ccccc1	7.53%
CCOC(=O)c1ccc(NC(=O)CSc2nc3ncccc3[nH]2)cc1	15.1%
